39 compounds from PubChem BioAssay (NCATS) can be followed below.

In test [1] the target is Aldehyde dehydrogenase, mitochondrial (Homo sapiens) (UniProt P05091). Briefly: qHTS for Inhibitors of the Aldehyde Dehydrogenase Family (ALDH2) Primary screen (AID 2061308). Note: nearly all actives have a fitted effect of over 55% in size. Conditions: ALDH2 enzyme inhibition qHTS, 1536-well; series mostly up to 56 µM. A general note: qHTS replaces the single test concentration by a dilution series.
Test [2] addresses Retinaldehyde dehydrogenase 3 (Homo sapiens) (UniProt P47895). Briefly: qHTS for Inhibitors of the Aldehyde Dehydrogenase Family (ALDH1A3) Primary screen (AID 2061315). Conditions: ALDH inhibition qHTS; series mostly up to 56 µM.

Results filed as inconclusive are left out. A call without a number means that no potency is given here. Activity calls are given as the source filed them. Calls come from the whole dose curve; as a rule, active = well fitted curve in the direction sought with a large enough effect; inconclusive = small, poorly fitted or top-dose-only effect, or another doubt; inactive = no such curve, though single readings can be large; an effect the other way counts as inactive or inconclusive.

Turning to `O=c1c2ccccc2nc2sc(Nc3cccc4ccccc34)nn12`, the Potency entry in test [1] and in test [2] was “inactive” each time.
For `CC(=O)Nc1ccc(S(=O)(=O)N2CCN(S(=O)(=O)c3c(F)cccc3F)CC2)cc1`, the Potency result in test [1] and in test [2] was “inactive” throughout.
As to `O=C(/C=C/c1cccc(Cl)c1)Nc1cccc([S+](=O)([O-])Nc2ccccc2F)c1`, the Potency result in test [1] and in test [2] was “inactive” in each case.
`C=C(C)C(=O)OC1CC2(C)OC(=CC2=O)C(=C)CC2OC(=O)C(COC)C12` (stereo not drawn): the Potency result in test [1] and in test [2] was “inactive” each time.
As to `Cc1ccc(OCCn2c(CCNC(=O)c3ccc4ccccc4c3)nc3ccccc32)cc1`, the Potency result in test [1] and in test [2] was “inactive” throughout.
As for `Cc1ccc(Cn2ncc3c4sc(C)cc4n(C)c3c2=O)cc1`, the Potency result in test [1] and in test [2] was “inactive” each time.
For `Cc1noc(C)c1-c1ccc2ncnc(NCc3cccc(F)c3)c2c1`, the Potency result in test [1] and in test [2] was “inactive” in each case.
For the compound `Cc1ccc(-c2nn(CC(=O)N(C)C(C)c3ccco3)c(=O)cc2C)cc1` (stereo not drawn), the Potency result in test [1] and in test [2] was “inactive” each time.
Turning to `N[C@@H](Cc1ccc(O[S+](=O)([O-])c2cccc3cnccc23)cc1)C(=O)N1CCN(c2ccccc2)CC1`, the Potency result in test [1] and in test [2] was “inactive” in each case.
Consider `O=C1c2ccccc2C(=O)N1c1ccc(O)cc1`, for which the Potency entry in test [1] and in test [2] was “inactive” throughout.
On to `COC(=O)C1=C(C)NC(COC(N)=O)=C(C(=O)OC(C)C)C1c1cccc(Cl)c1Cl` (stereo not drawn), for which the Potency entry in test [1] and in test [2] was “inactive” each time.
For `Oc1ccc(/C=C/c2ccccc2F)c2cccnc12`, the Potency result in test [1] and in test [2] was “inactive” in each case.
As to `Fc1cc(Nc2nc(-c3ccncc3)nc3ccccc23)ccc1-n1cncn1`, the Potency entry in test [1] and in test [2] was “inactive” throughout.
`CCCCC1CCC(C(=O)Nc2ccc(S(=O)(=O)Nc3cc(C)on3)cc2)CC1` (stereo not drawn): the Potency entry in test [1] and in test [2] was “inactive” each time.
As to `Cc1cccc(-c2ccc3ncnc(NCc4cc(C)cs4)c3c2)c1`, the Potency result in test [1] and in test [2] was “inactive” each time.
Consider `Cn1nnnc1Sc1ncnc2scc(-c3ccccc3Br)c12`, for which the Potency result in test [1] and in test [2] was “inactive” in each case.
Take `COc1ccc(C2Nc3ccccc3C(=O)N2Cc2ccncc2)cc1COc1c(C)cc(NC(C)=O)cc1C` (stereo not drawn): the Potency result in test [1] and in test [2] was “inactive” throughout.
As for `O=C(N1CCc2cc([S+](=O)([O-])N3CCN([S+](=O)([O-])c4c(F)cccc4F)CC3)ccc2C1)C(F)(F)F`, the Potency result in test [1] and in test [2] was “inactive” throughout.
Turning to `C[C@H](N)C(=O)Nc1ccc(Cl)cc1C(=O)c1ccc[nH]1`, the Potency result in test [1] and in test [2] was “inactive” in each case.
As for `N#Cc1cnc(N[S+](=O)([O-])c2ccc(Nc3nc(-c4ccccc4)cs3)cc2)s1`, the Potency result in test [1] and in test [2] was “inactive” in each case.
For the compound `O=[N+]([O-])c1ccc(CSc2nc3ncc(Br)cc3[nH]2)cc1`, the Potency result in test [1] and in test [2] was “inactive” throughout.
For the compound `C/C=C(\C)C(=O)O[C@H]1C=C(CO)C(=O)[C@H](OC(C)=O)[C@H]1C(C)C`, the Potency entry in test [1] and in test [2] was “inactive” each time.
Take `C=CC(=O)Nc1cc(Nc2ncc(Cl)c(-c3c[nH]c4ccccc34)n2)c(OC)cc1N(C)CCN(C)C`: the Potency entry in test [1] and in test [2] was “inactive” each time.
Consider `Cc1ccc(OCCn2c(CCNC(=O)COc3ccccc3Br)nc3ccccc32)cc1`, for which the Potency result in test [1] and in test [2] was “inactive” each time.
For the compound `O=C(O)c1ccc(O)c2ncc(N3CCCC3)cc12`, the Potency entry in test [1] and in test [2] was “inactive” throughout.
Consider `O=C(O)c1ccc2c(c1)C(=O)N([C@H](Cc1ccc(O)c(O)c1)C(=O)O)C2=O`, for which the Potency result in test [1] and in test [2] was “inactive” each time.
Take `Cc1c(P(=S)(c2ccccc2)c2ccccc2)c2ccccc2n1C(=O)NCc1ccc(F)cc1`: the Potency result in test [1] and in test [2] was “inactive” in each case.
In the case of `Cc1ccccc1C(C(=O)NC1CCCCC1)N(C(=O)Cn1cnc2ccccc21)c1cccc(F)c1` (stereo not drawn), the Potency entry in test [1] and in test [2] was “inactive” throughout.
`FC(F)(F)c1ccccc1-c1nc(NCc2ccc(Br)cc2)c2ccccc2n1`: the Potency entry in test [1] and in test [2] was “inactive” throughout.
As for `COC(=O)c1cc(F)c(S(=O)(=O)N2CCN(S(=O)(=O)c3ccc4c(c3)OCCO4)CC2)cc1F`, the Potency entry in test [1] and in test [2] was “inactive” in each case.
Consider `CC(C)c1ccccc1-c1ncc(F)c(NCc2ccc(-c3ccn[nH]3)cc2)n1`, for which the Potency result in test [1] and in test [2] was “inactive” each time.
As to `C=C(C)c1cc2c(s1)c1cnn(Cc3ccccc3F)c(=O)c1n2C`, the Potency entry in test [1] and in test [2] was “inactive” throughout.
For the compound `CC(=O)c1ccc(NC(=O)c2cnn3c(C)cc(C)nc23)cc1`, the Potency result in test [1] and in test [2] was “inactive” throughout.
Regarding `O=S(=O)(Nc1ccc(C2CCNCC2)cc1)c1ccc(NCc2cccc(Cl)c2O)cc1`, the Potency result in test [1] and in test [2] was “inactive” each time.
`CCC(C(=O)NC(=O)NC(C)=O)c1ccccc1` (stereo not drawn): the Potency result in test [1] and in test [2] was “inactive” in each case.
For the compound `CC(C)(NC(=O)Nc1ccccc1Cl)C(=O)N1CCC(C(=O)O)CC1`, the Potency entry in test [1] and in test [2] was “inactive” each time.
Take `O=C(O)c1ccc(O)c2ncc(N3CCC(N4CCOCC4)C3)cc12` (stereo not drawn): the Potency result in test [1] and in test [2] was “inactive” each time.
As for `Fc1cc(Nc2nc(-c3ccncc3)nc3ccccc23)ccc1-c1cc(F)c(F)c(F)c1`, the Potency entry in test [1] and in test [2] was “inactive” in each case.
Turning to `Cc1cc(C)nc(NC(=S)N2CCN(c3ccc(NS(C)(=O)=O)nn3)CC2)c1`, the Potency result in test [1] and in test [2] was “inactive” each time.
